MITF primary: inhibitors of human MITF. hit rate 0.91% among 650,000. inhibition, % at 2.6 µM. AlphaScreen MITF homodimerization, bead proximity signal. O75030. AID 1259374; in the data active = inhibition above about 50%
FBW7 act: human FBW7 E3 ligase activation, primary screen. AID 1259310. hit rate 0.13% among 650,000. normalized activity (activation), % at 26.1 µM. AlphaScreen FBW7–phospho-cyclin E peptide binding, activator screen; in the data active = normalized activity above about 1.9%;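 note: purified mutant Fbw7 with reduced substrate affinity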
TEAD-YAP block: TEAD-YAP interaction inhibition | HEK-TIYL cells, TEAD-Gal4/YAP UAS-luciferase luminescence | inhibition, % at 9.12 µM | hit rate 1.4% among 640,000; in the data active = inhibition above about 32%
GPR151 ag: human GPR151 activation; AID 1508602; Q8TDV0; PathHunter beta-arrestin GPR151 cells, luminescence; hit rate 1% among 650,000; activation, % at 11.2 µM; in the data active = activation above about 4.9%
Target sequence (Q8TDV0 whole entry, looked up): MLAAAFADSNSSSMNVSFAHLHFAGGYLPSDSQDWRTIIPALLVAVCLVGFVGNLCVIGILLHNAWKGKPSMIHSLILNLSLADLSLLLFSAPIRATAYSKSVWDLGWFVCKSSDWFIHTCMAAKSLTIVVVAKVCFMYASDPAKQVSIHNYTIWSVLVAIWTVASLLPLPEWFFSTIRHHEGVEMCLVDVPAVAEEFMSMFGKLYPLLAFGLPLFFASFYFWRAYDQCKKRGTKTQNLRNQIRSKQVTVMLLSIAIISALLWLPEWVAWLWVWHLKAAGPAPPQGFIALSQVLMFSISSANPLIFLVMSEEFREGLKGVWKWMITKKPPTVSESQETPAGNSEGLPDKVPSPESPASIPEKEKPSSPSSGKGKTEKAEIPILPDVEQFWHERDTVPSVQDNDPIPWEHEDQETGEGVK
A number is an active result; n = inactive. Most compounds without a hit are left out; they make up all but 3.4% or so of the library.

SMILES	MITF primary	FBW7 act	TEAD-YAP block	GPR151 ag
Cc1ncn(-c2ccc(Nc3nccc(Nc4ccccc4-c4ccn[nH]4)n3)cc2)n1	n	n	64	n
COC(CNc1cc(-c2ccccc2)nc(-c2ccccn2)n1)OC	n	n	48	n
COc1ccc(CN2CCc3c(nc(N4CCCCC4)[nH]c3=O)C2)cc1OC	n	n	n	n
Cc1c(CCNS(=O)(=O)c2ccc(F)cc2)sc2nc(-c3ccc(F)cc3)nn12	n	n	37	n
COc1ccc(-c2c(C#N)c(N)n3c(nc4ccccc43)c2C#N)cc1OC	n	n	n	n
Cn1c(=NC(=O)c2ccccc2S(C)(=O)=O)sc2cc(F)ccc21	n	n	n	n
CCOc1cc(C(=O)N/N=C/c2ccc(O)cc2O)cc(OCC)c1OCC	n	n	72.2	n
O=C1NC(=Nc2ccc(O)cc2)S/C1=C/C=C/c1ccco1	n	n	38	n
CC(=O)O[C@@H]1[C@@H](O)CN[C@@H]1Cc1ccccc1	n	n	101	n
CC(C(=O)O)N1C(=O)/C(=C/c2cccc(Br)c2)SC1=S (stereo not given)	n	n	n	n
CC1(C)CC(=O)C2=C(C1)OC1=C(C(=O)CC(C)(C)C1)C2c1cc(C(C)(C)C)c(O)c(C(C)(C)C)c1	n	n	n	n
CC(=O)C1=C(C)N(C2CCCC2)C(=O)C1(NC(=O)C1CCCCC1)C(F)(F)F (stereo not given)	n	n	n	n
CCNc1nc(Nc2cc(OC)c(OC)c(OC)c2)c2ncn(-c3ccccc3)c2n1	n	n	47	n
COc1ccc2cc3c(N)nn(C(=O)c4cncc(Br)c4)c3nc2c1	n	n	n	n
CCOc1cccc2cc(C(=O)Nc3cccc(C(F)(F)F)c3)c(=Nc3ccc(C(=O)O)cc3)oc12	n	n	n	n
CCOC(=O)c1ccccc1NC(=O)c1sc2ncn(CC(=O)N3CCCCC3)c(=O)c2c1C	n	n	n	n
CC(C)n1cnc2c(NCc3ccccc3)nc(N3CCN(Cc4ccc5c(c4)OCO5)CC3)nc21	n	n	n	n
COC(=O)c1cc2oc(C)cc2n1CC(=O)Nc1ccc(C)c(F)c1	n	n	n	n
Fc1ccc(-c2cc3c(nn2)Nc2ccccc2N3)cc1	n	n	85.7	n
O=C(Nc1cc(Cl)ccc1Cl)c1cc(Cl)cc(Cl)c1O	n	n	57	n
COc1ccccc1-c1c2cc(O)c(=O)cc-2oc2cc(O)c(O)cc12	104	n	n	n
COCCOC(=O)c1[nH]c2c(c1C)C(=O)C(C(=O)OC)C(C)C2 (stereo not given)	n	n	n	n
COc1ccc(NC(=O)CSc2nc3ccccc3nc2Cc2ccccc2OC)cc1Cl	n	n	n	n
COc1ccc([C@H]2C(C#N)=C(N)OC3=C2C(=O)CC(C)(C)C3)c([N+](=O)[O-])c1OC	n	n	n	n
Cc1ccnc(NC(c2ccc3c(c2)OCO3)c2ccc3cccnc3c2O)c1 (stereo not given)	n	n	82	n
SMILES	MITF primary	FBW7 act	TEAD-YAP block	GPR151 ag
Cc1ccc(C(Nc2cccc(C)n2)c2ccc3cccnc3c2O)cc1 (stereo not given)	n	n	76	n
O=C(Nc1ccc(Oc2ccccc2)cc1)c1ccc(F)c(S(=O)(=O)N2CCC3(CC2)OCCO3)c1	n	n	61	n
CCOC(=O)c1c(NC(=O)C(C)Sc2nnc(CNC(=O)c3ccc(C)c([N+](=O)[O-])c3)n2Cc2ccccc2)sc2c1CCC2 (stereo not given)	n	n	n	n
Cc1nc(C)c(C(=O)NC(C)c2cnn(-c3ccccc3C)c2C)s1 (stereo not given)	n	n	54.3	n
O=C(O)c1cc2c3c(c1)C1C=CCC1C(c1ccc(Cl)cc1)N3CC1CC=CC21 (stereo not given)	87.6	n	n	n
COc1cc(Nc2nc3ccc(C)cc3n3cnnc23)cc(OC)c1OC	n	n	34	n
O=C(Nc1cccc(-n2cnnn2)c1)C1CCCN(Cc2cc3ccccc3o2)C1 (stereo not given)	n	n	41	n
O=C(N/N=C/c1ccc(O)cc1)c1n[nH]c2c1CCC2	n	n	59	n
CCOC(=O)c1ccc(N=C2SC(C(=O)Nc3ccc(F)cc3)CC(=O)N2C)cc1 (stereo not given)	n	n	n	n
Cc1cccc2cc3c(nc12)OCC(=O)N(Cc1ccccc1)C3	n	26	58	n
Cc1ccc(-c2nnc(SCC(=O)N3CCCCC3C)o2)cc1C (stereo not given)	n	n	n	n
Cc1ccc(OCC(=O)Nc2cccc(C(=O)O)c2)cc1	n	n	69	n
C=CCn1c(SCC(=O)Nc2nccs2)nnc1-c1ccccc1O	n	n	60.8	n
COc1ccccc1-n1c(SCC(=O)Nc2nccs2)nnc1-c1cccnc1	n	n	56	n
CC(C)C[C@H](NS(=O)(=O)c1ccc(F)cc1)C(=O)O	n	n	n	n
O=NN(CCc1ccncc1)c1ccc(OCc2ccccc2)cc1	n	n	38	n
Cc1ccc(Cl)cc1N1CCN(C(=O)c2cccn3c(=O)c4ccccc4nc23)CC1	n	n	n	n
CCOc1cc2c(cc1OCC)C1C(C(=O)N(CC)CC)c3ccccc3C(=O)N1CC2 (stereo not given)	n	n	31.9	n
COc1cccc(-n2cc(C(=O)Nc3nccs3)c3ccccc3c2=O)c1	n	n	43.0	n
O=C(CNC(=O)c1cccc(Cl)c1)N=Nc1c(O)[nH]c2ccc([N+](=O)[O-])cc12	n	n	n	n
CCOC(=O)c1c(NC(=O)C(C)Sc2nnc(CNC(=O)c3ccc(OC)c(OC)c3)n2C2CCCCC2)sc2c1CCCC2 (stereo not given)	n	n	n	n

Assay outcomes from PubChem BioAssay.
